# This is a sample that favours compounds with a hit; in the whole collection about 1.6% have one here.
# KCNQ2 enhance – potentiators of rat KCNQ2 potassium channel. B-score at 10 µM. CHO-K1 KCNQ2, FluxOR thallium flux fluorescence; hits give high values. hit rate 0.54% among 310,000;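 active = fluorescence ratio B-score at least 3 SD of library B-scores, with initial fluorescence B-score within 3 of them, cut at about 5.3 in these data; same plate scores as AID 2156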;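 also: B-score of peak minus minimum over baseline fluorescence ratio after K+ and Tl+ stimulus; positive B-score means potentiation of KCNQ2 with more thallium influx and brighter signal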
# Target sequence (O88943 whole entry, looked up): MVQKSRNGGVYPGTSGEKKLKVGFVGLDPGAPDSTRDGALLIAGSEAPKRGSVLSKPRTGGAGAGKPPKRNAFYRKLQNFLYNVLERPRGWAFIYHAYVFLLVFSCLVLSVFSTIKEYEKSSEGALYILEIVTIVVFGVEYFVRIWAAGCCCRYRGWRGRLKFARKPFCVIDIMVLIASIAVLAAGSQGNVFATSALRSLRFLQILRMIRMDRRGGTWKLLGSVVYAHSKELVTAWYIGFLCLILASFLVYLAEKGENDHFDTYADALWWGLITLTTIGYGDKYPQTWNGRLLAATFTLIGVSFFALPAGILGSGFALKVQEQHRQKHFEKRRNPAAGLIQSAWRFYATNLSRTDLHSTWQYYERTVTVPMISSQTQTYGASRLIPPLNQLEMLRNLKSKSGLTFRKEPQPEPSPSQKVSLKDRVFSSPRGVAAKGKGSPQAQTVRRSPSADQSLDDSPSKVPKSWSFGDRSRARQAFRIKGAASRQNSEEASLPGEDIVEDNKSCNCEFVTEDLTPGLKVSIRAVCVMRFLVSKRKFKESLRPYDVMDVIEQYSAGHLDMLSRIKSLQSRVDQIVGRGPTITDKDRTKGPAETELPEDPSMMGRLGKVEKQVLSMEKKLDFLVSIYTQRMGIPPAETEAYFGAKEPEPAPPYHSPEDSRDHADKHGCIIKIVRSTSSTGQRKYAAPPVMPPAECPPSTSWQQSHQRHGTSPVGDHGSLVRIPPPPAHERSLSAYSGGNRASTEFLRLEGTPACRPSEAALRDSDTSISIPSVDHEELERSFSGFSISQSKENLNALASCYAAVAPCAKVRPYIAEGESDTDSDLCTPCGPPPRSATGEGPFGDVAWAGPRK
# KCNQ2 inh – blocks the rat KCNQ2 potassium channel; CHO-K1 KCNQ2, FluxOR thallium flux, 20 min; hits give low values; B-score at 10 µM; hit rate 1.1% among 310,000; AID 2156;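 active = fluorescence ratio B-score at most minus 3 library SDs, with starting brightness B-score within 2 library SDs, cut at about -5.5 in these data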
# KCNQ2 inh conf – rat KCNQ2 channel inhibition, confirmatory screen | AID 493025 | KCNQ2-expressing cells, thallium flux; hits give low values | hit rate 57% among 1,000 | shares compounds with KCNQ2 inh | activity change, negative = inhibition, % at 10 µM;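 also: 0% = vehicle wells and values are ratio percent relative to vehicle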
# KCNQ1 spec – KCNQ2 inhibitor that also affects human KCNQ1 channel. shares compounds with KCNQ2 inh. KCNQ1-expressing cells, FluxOR thallium flux fluorescence; hits give low values. activity change, negative = inhibition, % at 10 µM. hit rate 15% among 1,000. AID 493026;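 active = activity change at least 3 SD of negative controls below their mean in both duplicate wells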;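 also: CHO cells stably transfected with KCNQ1 and depolarized by potassium stimulus; peak minus minimum fluorescence over baseline after thallium addition; 0% = vehicle negative control and -100% = blank without thallium stimulus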
# CHO parental ctr – counter-screen for KCNQ2 inhibitors: effect in parental CHO cells | shares compounds with KCNQ2 inh | AID 493029 | activity change, % at 10 µM | thallium flux counter-screen; hits give low values | hit rate 14% among 1,000;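 also: 0% = vehicle negative controls with stimulus buffer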
# KCNQ2 patch conf – blocks rat KCNQ2 current in automated patch clamp | shares compounds with KCNQ2 inh | KCNQ2-expressing cells | calls only at 10 µM | hit rate 49% among 550
# The depositor's hits bear a star; i = inactive; / = no result given; + = active, no number. Unless noted, no rule for the calls is given here.
SMILES,KCNQ2 enhance,KCNQ2 inh,KCNQ2 inh conf,KCNQ1 spec,CHO parental ctr,others
COc1cccc(NC(=O)C(NCC2CCCCC2)c2ccccc2)c1 (configuration not stated),-10,-10*,-28.5%*,i,i,KCNQ2 patch conf=+
O=C(Cc1ccc(Cl)cc1Cl)NC1CCCCCC1,3,i,/,/,/,
COc1ccc(N2CCN(c3oc(COc4ccc(Cl)cc4Cl)nc3C#N)CC2)cc1,0.01,i,/,/,/,
O=C(Nc1ccncc1)C1CC1c1ccccc1 (configuration not stated),0.89,i,/,/,/,
CCS(=O)(=O)N1CCC(C(=O)Nc2ccccc2OC)CC1,0.03,i,/,/,/,
COc1ccccc1NC(=O)NCCN1CCN(c2cccc(Cl)c2)CC1,/,i,/,/,/,
Cc1oc(-c2ccccc2F)nc1CN1CCC(C(=O)NC2CCCCCCC2)CC1,/,i,/,/,/,
COc1cccc(Oc2ccc(C(F)(F)F)cc2NC(=O)c2cccc(F)c2)c1,-7.13,-7.13*,-26.0%*,i,i,KCNQ2 patch conf=i
Cc1cc(C)c2[nH]c(C(=O)Nc3ccc(F)cc3Br)cc2c1,0.35,i,/,/,/,
COc1ccccc1NC(=O)c1ccc2c(c1)N(CC(=O)NC(C)(C)C)C(=O)C(C)(C)O2,/,i,/,/,/,
O=C(OCC(=O)N(CCc1ccccc1)Cc1ccccc1)c1ccccc1O,-7.17,-7.17*,i,i,i,
COc1ccc(CCNC(=O)C(C)OC(=O)c2nsc(Cl)c2Cl)cc1OC (configuration not stated),0.46,i,/,/,/,
O=C(NCCC(=O)N1CCc2ccccc21)c1ccccc1Cl,/,i,/,/,/,
Cc1ccc(-c2cc(-c3ccccc3)nc(Cl)n2)cc1,-8.3,-8.3*,i,i,i,
O=C(Oc1c(CN2CCOCC2)cc(Cl)c2cccnc12)c1cccs1,/,i,/,/,/,
O=C(Nc1ccc(N2CCN(C(=O)c3ccco3)CC2)c(Cl)c1)c1c(F)c(F)c(F)c(F)c1F,0.79,i,/,/,/,
Cc1ccc(S(=O)(=O)N(CC(=O)NCCC2=CCCCC2)Cc2ccccc2)cc1,-10.8,-10.8*,-30.0%*,i,i,KCNQ2 patch conf=i
COCCNC(C(=O)Nc1cc(Cl)cc(Cl)c1)c1ccccc1 (configuration not stated),-8.06,-8.06*,-29.5%*,i,i,KCNQ2 patch conf=+
COc1ccc2c(C)cc(SCc3c(C)noc3C)nc2c1,-10.4,-10.4*,i,i,i,
O=C(COC(=O)c1ccccc1C(=O)c1ccc(Cl)cc1)NCCc1ccccc1,/,i,/,/,/,
COc1ccc(CC(=O)NNC(=O)c2ccc(NC(C)=O)cc2)cc1,0.3,i,/,/,/,
Cc1cc(NC(=O)CSc2nnc(C)n2C)no1,/,i,/,/,/,
CCC(C)(C)n1nnnc1C(c1ccc(F)cc1)N1CCN(C(=O)c2ccco2)CC1 (configuration not stated),0.94,i,/,/,/,
Cc1ccccc1CN(C)CC(=O)Nc1ccccc1Oc1ccccc1,-7.46,-7.46*,-32.5%*,-31.5%*,-25.5%*,KCNQ2 patch conf=i
CCOc1ccc(N(CC(=O)NC2CCCCC2)C(=O)CCC(=O)Nc2ccccn2)cc1,1.54,i,/,/,/,
SMILES,KCNQ2 enhance,KCNQ2 inh,KCNQ2 inh conf,KCNQ1 spec,CHO parental ctr,others
O=C(NCC(c1ccco1)N1CCc2ccccc2C1)C(=O)Nc1ccccc1F (configuration not stated),-6.98,-6.98*,-26.0%*,i,i,KCNQ2 patch conf=i
CC1(C)CC(=O)C2=C(C1)Nc1ncnn1C2c1cccs1 (configuration not stated),0.85,i,/,/,/,
CC(=O)N1CCc2cc(S(=O)(=O)CCC(=O)NCCc3ccccc3)ccc21,1.82,i,/,/,/,
COc1cccc(-c2cc(C(=O)Nc3ccccc3)c3ccccc3n2)c1,-9.12,-9.12*,i,i,i,
Cc1csc2nc(CSc3ccc(Cl)cc3)cn12,-10.7,-10.7*,-37.5%*,-43.0%*,-35.0%*,KCNQ2 patch conf=+
O=C(NCC(c1ccco1)N1CCc2ccccc2C1)c1cccc(Br)c1 (configuration not stated),-7.86,-7.86*,i,i,i,
Cc1nnc(Sc2cc(NCCO)c([N+](=O)[O-])c3nonc23)s1,-7.52,-7.52*,/,/,/,
CC1(c2ccccc2Cl)NC(=O)N(CC(=O)c2ccc3c(c2)OCO3)C1=O (configuration not stated),0.07,i,/,/,/,
CCOC(=O)c1ccccc1NC(=O)CN1C(=O)NC(C)(CCc2ccccc2)C1=O (configuration not stated),/,i,/,/,/,
COc1ccccc1C(=O)N/C(=C\c1ccc(Br)cc1)C(=O)NCCO,/,i,/,/,/,
CCc1cc(-c2n[nH]c(C)c2-c2nc3ccccc3s2)c(O)cc1OCC(=O)NN,/,i,/,/,/,

# Screens (PubChem BioAssay)
